# Measurements reported in ChEMBL document CHEMBL3988442, “University of Dundee, Small-Polar-MMV Screening Library” (2021).
# Target: AMP-activated protein kinase, AMPK (Homo sapiens) (UniProt P54646+O43741+P54619+Q9UGJ0+Q9Y478+Q13131+Q9UGI9)
# Test: AMP-dependent Kinase enzyme assay. An in vitro enzyme assay that detects ADP turnover that is directly proportional to AMPK activity. This uses naive AMPK that is activated during the assay with MK-8722
# Format: functional
# Set-up: scale not given: direction of the effect not stated beside the values
# Conditions: 30 µM
row,Compound,Percent Effect
1,CN(CCc1cccc2ccccc12)Cc1nc(N)nc(N(C)C)n1,-2.41%
2,COC(=O)C(NC(=O)c1cc(C)ccc1C)c1cccnc1 (centres undefined),1.93%
3,Cc1nc(CN(C)S(=O)(=O)c2ccc(F)cc2Br)no1,1.76%
4,CCc1nnc(CS(=O)(=O)c2ccc(C)c(C)c2)n1C,9.9%
5,C=C(C)COc1cccc(CNCc2nc3ccccc3c(=O)[nH]2)c1,1.56%
6,FC(F)(F)c1cc(C2CCCN(Cc3ccncc3)C2)n[nH]1 (centres undefined),3.39%
7,O=C1[C@@H]2C[C@H](O)CCN2C(=O)CN1CCSc1ccccn1,-5.57%
8,CCOc1cc(Cl)ccc1CNC(=O)c1ccc(=O)n(C)c1,10.5%
9,O=C1CN(C(=O)CC2C(=O)NCCN2CC2CCCCC2)CCN1 (centres undefined),-5.33%
10,Cc1cc(Cl)c(C)c(S(=O)(=O)N2CCN(Cc3ccncc3)CC2)c1Cl,-2.88%
11,CCNC(=O)c1ccnc(N2CCCC(COc3ccccc3C)C2)c1 (centres undefined),-0.143%
12,O=C(CCOc1ccccc1F)N1CCOCC1,-12.5%
13,CSc1ccc(C(=O)C2CCCN(C(=O)CCn3cnnn3)C2)cc1 (centres undefined),10.2%
14,Cn1cc(C(=O)NCCc2ccc(OC3CCCC3)cc2)ccc1=O,0.292%
15,O=C(COc1ccc(Cl)cc1)NCc1nncn1C1CC1,-8.68%
16,CN(C)C(=O)N1CCCC(C(=O)N(C)Cc2cnc(N)nc2)C1 (centres undefined),-2.52%
17,O=C(CN1CCOCC1)N(c1ccccc1)c1ccccc1,8.05%
18,COCCN1C(=O)[C@H]2CC[C@@H]1CN(S(=O)(=O)c1ccc(C#N)cc1)C2,10.8%
19,Cc1ccc(CN(C)C(=O)CNC(C)(C)c2noc(C(C)(C)C)n2)o1,-1.82%
20,CN(Cc1ccccc1F)Cc1cc2c(cc1Br)OCCO2,-3.17%

row,Compound,Percent Effect
1,CCc1cc(N2CCC(NCCc3ccccc3F)CC2)nc(C)n1,1.26%
2,Cc1ccc(C(=O)NCCN2CCOCC2)cc1N(C)S(C)(=O)=O,4.72%
3,CCOc1ccc2cc(C(=O)NCCC(=O)N(C)C)[nH]c2c1,-3.77%
4,Cc1cc(F)ccc1N1CCCC(NC(=O)CCCn2ccnc2)C1 (centres undefined),8.09%
5,O=C(NCC(O)Cc1ccccc1)c1ccc2[nH]c(=O)[nH]c2c1 (centres undefined),11.7%
6,CC(c1nc(-c2cccnc2)no1)N(C)CCCOc1ccccc1 (centres undefined),-4.41%
7,O=C(c1ccccc1F)N1CCCC1Cn1c(=O)oc2ccccc21 (centres undefined),10.9%
8,O=C(C1CC(c2cccc(F)c2)=NO1)N1CCc2ccccc21 (centres undefined),13.6%
9,COCc1ncc(CN2CCC3(CCNC(=O)CC3)CC2)cn1,0.0611%
10,COc1ccccc1OCc1nc2cc3c(cc2c(=O)o1)OCCCO3,-8.93%
11,CC(C(=O)Nc1nccs1)N(C)Cc1cccc(C#N)c1 (centres undefined),8.51%
12,Cc1cccc(C(C(=O)NC(C)(C)CN2CCCC2)N(C)C)c1 (centres undefined),-15.9%
13,CCC(=O)NCCc1cc2nc(-c3ccncc3)ccn2n1,18.1%
14,CN(Cc1nc2ccccc2[nH]1)C(=O)CN(C)c1ccccc1,-1.06%
15,Cc1cn[nH]c1C1COCCN1Cc1c[nH]cn1 (centres undefined),8.68%
16,O=C(NCCC1CN(C2CCCC2)CCO1)c1c[nH]c(=O)[nH]c1=O (centres undefined),5.79%
17,CCc1cnc(C(C)NC(=O)N2CCCN(CC(F)F)CC2)s1 (centres undefined),-2.53%
18,O=c1cc(N2CCCCC2)cnn1Cc1noc(C2CCCO2)n1 (centres undefined),4.71%
19,O=C(C1CCCOC1)N1CCN(CC(F)(F)F)c2ccccc21 (centres undefined),6.14%
